HPGD block: qHTS Assay for Inhibitors of HPGD (15-Hydroxyprostaglandin Dehydrogenase); purified HPGD, NADH fluorescence kinetic, PGE2 substrate; 150,000 tested, 4.3% active; Potency, µM, without a hit: top-dose activity change, negative = inhibition, usual class: inhibitors; AID 894, 2007; further: potency means the concentration at half of the fitted maximal effect
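NADH formation kinetics: reaction with 30 uM PGE2 and 1 mM NAD+ (final), 20 nM enzyme, Tris-HCl pH 8 with Tween 20, after 15 min compound preincubation at room temperature. Fluorescence change, last versus first of five reads.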
ALOX12 inhib: qHTS Assay for Inhibitors of 12-hLO (12-human lipoxygenase) | purified 12-hLO, xylenol orange hydroperoxide absorbance | 150,000 tested, 0.12% active | Potency, µM (highest dose often 57.1 µM), without a hit: at the highest dose activity change, negative = inhibition, most hits filed as inhibitors | AID 1452, 2008; active means well fitted inhibition curve with a large enough effect; inconclusive means small, poorly fitted or top-dose-only effect; further: potency means the concentration at half of the fitted maximal effect; nearly all actives have a fitted effect of over 55% in size
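Lipoxygenase turnover measured by absorbance at 573 and 405 nm after Fe-XO development. Human 12hLO 150 nM, arachidonate 40 uM, pH 7.0 Hepes buffer with detergent; 15 min compound preincubation, 30 min reaction.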
PNC assembly inh: High Content Assay for Compounds that inhibit the Assembly of the Perinucleolar Compartment | 140,000 tested, 3.1% active | PC3M PTB-GFP, PNC prevalence imaging, 16 h; stronger effect = lower value | activity change (PNC), negative = inhibition, % at 10 µM | AID 2417, 2010;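 active means readout at or below -70, meaning at least 70% loss of cells showing the perinucleolar compartment, a nuclear body marking cancer cells; inconclusive means readout between -30 and a set limit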;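 further: plate controls were DMSO wells for no effect and camptothecin positive control wells for full effect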
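Compounds are pinned in duplicate onto adhered PC3M cells stably expressing GFP-tagged PTB and incubated 16 h at 37 C. Cells are then fixed, nuclei stained with Hoechst, and PNC-positive cells counted.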
ALDH1A1 inh: qHTS Assay for Inhibitors of Aldehyde Dehydrogenase 1 (ALDH1A1); Aldehyde dehydrogenase 1A1 (Homo sapiens), P00352; Purified ALDH1A1, NADH fluorescence, propionaldehyde substrate; Potency, µM (titrated, usually from 75.3 µM), inactives show at the highest dose activity, negative = inhibition, actives largely listed as inhibitors; 220,000 tested, 7.3% active;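 further: potency means the concentration at half of the fitted maximal effect; plate controls were no enzyme wells and a reference inhibitor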
Target sequence (P00352 whole entry, looked up): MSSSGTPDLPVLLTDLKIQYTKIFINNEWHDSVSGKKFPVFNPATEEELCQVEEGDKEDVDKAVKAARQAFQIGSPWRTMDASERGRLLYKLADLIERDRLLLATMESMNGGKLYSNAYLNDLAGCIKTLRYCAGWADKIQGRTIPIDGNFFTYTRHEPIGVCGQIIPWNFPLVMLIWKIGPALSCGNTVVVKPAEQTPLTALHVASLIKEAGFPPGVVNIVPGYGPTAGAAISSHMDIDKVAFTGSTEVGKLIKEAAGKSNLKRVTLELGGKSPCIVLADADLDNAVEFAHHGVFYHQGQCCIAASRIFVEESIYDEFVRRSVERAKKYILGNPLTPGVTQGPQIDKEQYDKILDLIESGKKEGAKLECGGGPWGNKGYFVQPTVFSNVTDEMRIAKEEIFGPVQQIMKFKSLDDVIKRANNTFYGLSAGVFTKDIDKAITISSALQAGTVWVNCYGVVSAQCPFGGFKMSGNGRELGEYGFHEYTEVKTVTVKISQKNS
Lamin A splicing: qHTS Assay for Modulators of Lamin A Splicing; HeLa LMNA splicing GFP/RFP minigene ratio, 48 h; Potency, µM (titrated, usually from 46.1 µM), for inactives: at the top dose ratio change, negative = inhibition, most hits filed as inhibitors; 200,000 tested, 0.01% active; active means well fitted inhibition curve with a large enough effect in the signal ratio, with a control signal flat, not every such curve was filed as active; inconclusive means small, poorly fitted or top-dose-only effect, or effect the other way, or a change in a side signal; the % refers to the signal ratio; further: potency means the concentration at half of the fitted maximal effect
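Read-out is the ratio of GFP to DsRed2 object intensity, acquired by 488 nm laser-scanning cytometry on HeLa lamin A-EGFP minigene reporter cells. Compound incubation 48 hrs at 37 °C in Opti-MEM with 2% FBS; DMSO 0.5% final.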
Numbers without * were called inactive; ? = inconclusive; / = no result given; [ ] = dose if it differs, or a comment. Rows were chosen to be rich in hits. Some 10% of all compounds tested hit in one or more screens of this group. Unless noted, the call rests on the fitted dose curve; in most records, active means well fitted inhibition curve with a large enough effect (not every such curve was filed as active); inconclusive means small, poorly fitted or top-dose-only effect, or another doubt; inactive means no such curve, though single readings can be large or run the other way. Unless noted, on the % scale 0 is the no-effect control and ±100 the full control effect.

SMILES | HPGD block | ALOX12 inhib | PNC assembly inh | ALDH1A1 inh | Lamin A splicing
COc1ccc(N2CCN(C(=O)c3ccc(C(C)(C)C)cc3)CC2)cc1 | -21% | -5% | ? | 8.9µM* | -19%
C(=Nc1ccc(Nc2ccccc2)cc1)c1ccc2ccccc2c1 | -23% | ? | -83* | ? | ?
COCCSc1nnc(NC(=O)Cc2cccs2)s1 | -21% | 4% | 32 | 1% | -8%
O=C(NCc1ccccc1)c1ccc2c(c1)C(=O)N(CC1CCCO1)C2=O (centres undefined) | -20% | -1% | -24 | 5µM* | 5%
Nn1c(Cc2cccc3ccccc23)nnc1SCc1ccccc1 | 13µM* | 2% | 8 | 0% | -2%
Cc1nc(CCN2C(=O)c3ccccc3C2=O)cs1 | -6% | 1% | -111* | -5% | -1%
COc1ccc(S(=O)(=O)NCc2cccn2Cc2cccc(C)c2)cc1OC | / | / | / | / | -10%[46 µM]
Cc1ccc(/C=N/n2c(C3CCCCC3)n[nH]c2=S)o1 | 28µM* | -1% | 57 | ? | 13%
CCC(=O)c1c[nH]c(C(=O)NCCc2ccccn2)c1 | -3% | 0% | 3 | 7% | 1%
O=C(Nc1cc(S(=O)(=O)N2CCOCC2)ccc1N1CCOCC1)C1CCCO1 (centres undefined) | / | / | / | 10% | -10%[46 µM]
CCc1ccccc1N1CSC2=C(C#N)C(c3cc(OC)c(OC)cc3OC)CC(=O)N2C1 (centres undefined) | 7.9µM* | ? | 11 | ? | -2%
CC1CCCN(C(=O)CSc2cnc3ccccc3n2)C1 (centres undefined) | 4.5µM* | -4% | 10 | 28µM* | 6%
O=C1OC(NC(=O)c2ccccc2)C(n2cc(CO)nn2)=C1Cl (centres undefined) | 22µM* | -15% | 20 | 13µM* | 19%
CCOc1ccccc1C1C(C(N)=O)=C(C)Nc2nc(-c3cccc(C)c3)nn21 (centres undefined) | -7% | -8% | ? | 20µM* | 6%
O=C(CN1C(=O)NC2(CCCCCCC2)C1=O)N1CCN(C(=O)c2ccco2)CC1 | 1% | -2% | -18 | 11µM* | 3%
Nc1nc(NCc2ccco2)nc(N2CCCCC2)c1[N+](=O)[O-] | -5% | -5% | 3 | 4µM* | ?
COc1cccc(C(=O)N2CCN=C2SC)c1 | / | / | / | 8% | 9%[46 µM]
COc1cc2c(cc1OC)-c1n[nH]c(=S)n1C(C)(C)C2 | / | / | / | ? | -7%[46 µM]
CC(=O)Nc1ccc(NC(=O)COc2ccc([N+](=O)[O-])cc2)cc1 | / | / | / | 11µM* | /
O=C(Cc1cn2ccsc2n1)NCc1ccccc1 | ? | 2% | ? | ? | 10%
COc1ccc(N=CC2=C(O)CC(c3ccccc3)CC2=O)c(OC)c1 (centres undefined) | -11% | -4% | 38 | 14µM* | ?
CC(=O)c1ccc(NC(=S)NNC(=O)NC2CCCCC2)cc1 | / | / | / | 1µM* | 3%[46 µM]
O=C1C=C(NCCc2cc(Br)c(O)c(Br)c2)C(=O)c2ncccc21 | -11% | 0%[11.4 µM] | / | 1.6µM* | /
COc1ccccc1N1C(=O)C(Cl)=C(Nc2ccccc2O)C1=O | / | / | / | 13µM* | /
CCCCc1nc2c(c3c1C[C@H](C)OC3)CN(C(=O)c1ccco1)CC2 | -7% | -2%[11.4 µM] | / | 14%[13.5 µM] | ?
SMILES | HPGD block | ALOX12 inhib | PNC assembly inh | ALDH1A1 inh | Lamin A splicing
CC(C)CC1(C)NC(=O)N(CC(=O)Nc2cccc(S(=O)(=O)N(C)c3ccccc3)c2)C1=O (centres undefined) | / | / | / | 12% | -28%[46 µM]
Cn1c(=O)c2c(nc(SCCCC#N)n2Cc2ccccc2F)n(C)c1=O | -7% | -1% | -22 | 2.8µM* | -10%
Cc1sc2nc(SCC(=O)NCc3ccco3)n(Cc3ccccc3)c(=O)c2c1C | -7% | -4% | ? | -2% | 6%
COc1ccc(Cn2nnnc2CN2CCOCC2)cc1 | -18% | 0% | 223 | -1% | -5%
CC(=O)OC[C@@H]1O[C@H](C/C=N\OC[C@@H](O)[C@H]2O[C@H]3OC(C)(C)O[C@H]3[C@@H]2O)C=C[C@@H]1OC(C)=O | / | / | / | 6%[13.5 µM] | /
CCn1c(SCC(=O)Nc2nnc(C)s2)nnc1-c1ccncc1 | -10% | 4% | -9 | 8% | -5%
Cc1ccc(NC(=S)NN(C)c2cc(C)nc(C)n2)cc1 | -8% | -1% | -13 | -2% | ?
C=CCn1c(SCc2nc3sc(C(=O)O)c(C)c3c(=O)[nH]2)nnc1-c1ccccc1 | / | / | / | ? | 4%[46 µM]

Compound activity: PubChem BioAssay, National Center for Advancing Translational Sciences (NCATS)
